CHX counter: Cycloheximide Counterscreen for Small Molecule Inhibitors of Shiga Toxin | cell reporter, cycloheximide protein synthesis inhibition counterscreen | 12% of 300,000 active | max response, %; in the data active means max response mostly above about 13%, no sharp cut-off; inactive means mostly below about 14%; further: read at 38.3 µM for the half of the compounds with a filed dose; 0% is about no effect
Shiga toxin inh: A qHTS for Small Molecule Inhibitors of Shiga Toxin | Vero cells, Shiga toxin protein synthesis inhibition reporter | inhibition, % at 38.7 µM | 9.2% of 290,000 active; in the data active means inhibition mostly above about 28%, no sharp cut-off; inactive means mostly below about 43%; further: 0% is about no effect
LASV entry inh: qHTS for Inhibitors of binding or entry into cells for Lassa Virus. Lassa virus pseudotype entry inhibition, cell reporter. Potency, µM (top dose mostly 37.9 µM), without a hit: top-dose activity change, negative = inhibition, hits mostly inhibitors. 1.2% of 300,000 active. AID 540256, 2011; calls by dose curve; tested in HEK293 cells; further: potency means the concentration at half of the fitted maximal effect; on the % scale 0 is the no-effect control and ±100 the full control effect; nearly all actives have a fitted effect of over 50% in size
HCV inhibitor: qHTS Assay for Inhibitors of Hepatitis C Virus (HCV) | AID 651820, 2012 | 3.4% of 340,000 active | Potency, µM (series often up to 41.8 µM), without a hit: at the top dose activity change, negative = inhibition, most hits filed as inhibitors | Huh7.5.1 HCVcc-Cre infection, luciferase reporter, 44 h; active means well fitted inhibition curve with a large enough effect; inconclusive means small, poorly fitted or top-dose-only effect, or another doubt; inactive means no such curve, though single readings can be large or run the other way; further: potency means the concentration at half of the fitted maximal effect; on the % scale 0 is the no-effect control and ±100 the full control effect
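Reporter virus HCVcc-Cre (~0.5 moi) infects cells exposed to compound; seeding density 1,000 cells/well with 4 h settling beforehand. Luminescence, 15 sec read, taken 44 h post-infection following a 15 min RT substrate incubation.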
Marburg entry inh: qHTS for inhibitors of binding or entry into cells for Marburg Virus. Marburg virus pseudotyped entry inhibition, cell reporter. 1.8% of 300,000 active. AID 540276, 2011. Potency, µM (titrated, usually from 37.8 µM), for the others: at the top dose activity change, negative = inhibition, usual class: inhibitors; calls by dose curve; tested in HEK293 cells; further: potency means the concentration at half of the fitted maximal effect; on the % scale 0 is the no-effect control and ±100 the full control effect
FMDV antiviral: High Throughput Screening for Foot and Mouth Disease Virus Antivirals; FMDV antiviral cell-based qHTS; Potency, µM (highest dose often 57.9 µM), inactives show at the top dose activity change, negative = inhibition, hits mostly inhibitors; 1.2% of 410,000 active; AID 1159524, 2015; calls by dose curve; tested in HEK293T cells; further: read-out not given here; potency means the concentration at half of the fitted maximal effect; on the % scale 0 is the no-effect control and ±100 the full control effect; nearly all actives have a fitted effect of over 45% in size
An asterisk follows results filed as active; ? = inconclusive; · = no result given; [ ] = another dose, or the depositor's remark. Compounds with a hit are over-represented: about 13% of the library has one in this group of screens.

SMILES	CHX counter	Shiga toxin inh	LASV entry inh	HCV inhibitor	Marburg entry inh	FMDV antiviral
O=C1/C(=C\c2ccc([N+](=O)[O-])cc2)N2CCC1CC2	12	-19	1%	5%	?	-7%
COCCn1c(-c2cccs2)nc2nc3ccccc3nc21	13*	20	·	2%	·	27%
CN(c1ccc(OCC(=O)OCC(=O)Nc2ccc(F)cc2)cc1)S(=O)(=O)c1ccc(Cl)cc1	-5	-14	21%	45%	15%	2%
CC(C)CC(=O)Nc1ccc2c(c1)oc1ccccc12	45*	167*	?	22µM*	?	62%
Cc1ccc2nc(/C(C#N)=C\c3cc(O)ccc3[N+](=O)[O-])[nH]c2c1	36*	33	1%	-9%	25%[46.1 µM]	-5%
C/C(CC(=O)Nc1cc(C)ccn1)=N\NC(=O)COc1cccc(C)c1	31*	-12	·	·	·	·
CC(C)c1ccc(CC(=O)N2CCC2(C)C(=O)NS(=O)(=O)c2ccc(Cl)s2)cc1 (stereo not given)	·	·	·	·	·	-5%
Nc1c(Cl)cc(-c2csc(N3CCCC3c3nc4cc(Cl)c(N5CCCCC5)cc4n3CCCO)n2)cc1Cl (stereo not given)	·	·	·	-14%[8.37 µM]	·	-9%
CC(C)C[C@H](NC(=O)[C@H](CO)NC(=O)[C@H](C)NC(=O)[C@H](CCCN=C(N)N)NC(=O)[C@H](CCCN=C(N)N)NC(=O)[C@@H](N)CC(C)C)C(=O)NCC(=O)O	6	-8	·	·	·	·
CC(C)CC1Nc2ccc(C(=O)NCc3ccc4c(c3)OCO4)cc2NC1=O (stereo not given)	1	12	-1%[46.1 µM]	-7%	8%[46.1 µM]	15%
Cc1cc(NCC2CCCCC2)nc2ccccc12	38*	51*	·	?	1µM*	-2%
Cc1ccc(C(=O)Nc2ccc3c(c2)OCO3)cc1Cl	51*	168*	·	·	·	·
Cc1cc(C)c(NS(=O)(=O)c2cc(-c3onc(C)c3C)ccc2C)c(C)c1	·	·	-11%[46.1 µM]	·	·	4%
Cc1ccc(NCCC(=O)c2cccc([N+](=O)[O-])c2)c(C)c1	35*	0	?	-26%	21%	64%
CCc1nc2sc3c(=O)n(N)cnc3c2c2c1COC(C)(C)C2	0	-12	·	23%	·	·
COc1ccccc1OCCn1cc(/C=N/NC(N)=S)c2ccccc21	-2	-3	·	8.9µM*	·	?
O=C(Cc1ccc(Cl)cc1)Nc1ccc(N2CCN(C(=O)c3ccco3)CC2)cc1	-4	-13	-11%	-7%	?	-21%
Cc1oc(-c2ccc(Cl)cc2)nc1CN1CCCC(C(=O)NCCc2ccccc2)C1 (stereo not given)	·	·	8%[46.1 µM]	·	22%[46.1 µM]	-8%
CCCCC(=O)N1CCCC(C(=O)OCC)C1 (stereo not given)	1	-3	4%	5%	-6%	-25%
COc1ccc2c(=O)c(-c3ccc4c(c3)OCO4)coc2c1	68*	76*	3%	-11%[8.37 µM]	?	-19%
Cc1ccc(C)c(N(CC(=O)NC2CCCC2)C(=O)c2cc3cc4cc(C)ccc4nc3s2)c1	0	4	-9%	22µM*	-20%	·
O=C(CCc1nc(-c2ccccc2)no1)NC1CCCCC1	12*	29	2%	-10%	22%	-4%
Cc1cc(C)c2c(CN3CCN(C)CC3)cc(=O)oc2c1	-1	-16	-3%	?	?	6%
CC(C)CNC(=O)COC(=O)c1ccc(F)cc1Cl	28*	52*	10%	9%	10%[14.2 µM]	42%
NS(=O)(=O)c1cccc(NC(=O)CN2CCN(S(=O)(=O)c3ccc4c(c3)OCCO4)CC2)c1	·	·	-1%[46.1 µM]	3%	-18%[46.1 µM]	0%
SMILES	CHX counter	Shiga toxin inh	LASV entry inh	HCV inhibitor	Marburg entry inh	FMDV antiviral
Cc1cc(NC(=O)COC(=O)c2c(C)noc2C)ccc1Br	7	35	17%[46.1 µM]	-12%	?	23%
Cc1ccc(O)c(-c2cc(C(=O)NCc3ccncc3)[nH]n2)c1	0	13	-10%	-10%	-31%	1%
Cc1cccc(CCN2C(Nc3ccccc3)=NC[C@@H]2C)c1	·	·	·	-6%	·	-10%
CCOC(=O)CSc1nc(C)c(C(C)=O)cc1C#N	18*	100*	?	6%	6%	-13%
Cn1cc(S(=O)(=O)Nc2ccc(Br)cc2F)c(=O)n(C)c1=O	-1	-6	·	2%	·	-8%
C/C(=N\Nc1ncc(Cl)cc1Cl)c1ccc2c(c1)OCO2	13	58	·	0%	·	76%

Assay outcomes from PubChem.
